# Compounds with a hit are over-represented: about 3.8% of the library has one in this group of screens.
# mIDH1 inhibitor = blocks human mutant IDH1 R132H enzyme. 0.093% of 390,000 active. Potency, µM (series often up to 76.6 µM), hits mostly inhibitors. AID 602179. O75874. IDH1-R132H enzyme, NADPH consumption, diaphorase/resazurin fluorescence; also: nearly all actives have a fitted effect of over 65% in size
# Target sequence (O75874 whole entry R132H, stated change not applied): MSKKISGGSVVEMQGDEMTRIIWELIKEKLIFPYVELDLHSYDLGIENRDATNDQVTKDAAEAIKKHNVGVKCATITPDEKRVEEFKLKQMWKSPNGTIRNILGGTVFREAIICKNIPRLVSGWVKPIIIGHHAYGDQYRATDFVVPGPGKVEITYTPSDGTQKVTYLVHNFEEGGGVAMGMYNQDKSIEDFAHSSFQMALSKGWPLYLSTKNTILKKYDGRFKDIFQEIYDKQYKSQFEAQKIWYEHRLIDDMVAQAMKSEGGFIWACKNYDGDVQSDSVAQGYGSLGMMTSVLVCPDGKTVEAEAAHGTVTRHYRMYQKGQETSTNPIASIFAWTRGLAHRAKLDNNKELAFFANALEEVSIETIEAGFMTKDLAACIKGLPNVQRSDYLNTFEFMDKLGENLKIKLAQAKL
#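 IDH1-R132H (0.5 ug/mL) preincubated 30 min with compound, then NADPH (0.016 mM) and alpha-KG (2 mM) added; 80 min at RT, pH 7.5. Remaining NADPH coupled via diaphorase/resazurin to fluorescence (540/590 nm); concentration-response curves normalized to no-enzyme control.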
# Nrf2 ARE act = activators of Nrf2 (ARE) signaling | AREc32 ARE-luciferase reporter (MCF7-derived line), luminescence, 24 h | Potency, µM (top dose mostly 46.1 µM), most hits filed as activators | AID 624171 | 0.31% of 410,000 active; also: nearly all actives have a fitted effect of over 65% in size
#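 Cells of the AREc32 ARE-luciferase line are plated in OPTI-MEM containing 5% FBS and left overnight at 37 deg C. Compounds are pinned in, incubation continues 24 hr, and firefly luciferase signal is then measured.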
# A549 viability = kills or reduces viability of A549 cells in Nrf2 counter-screen; A549 ARE-Fluc cells, CellTiter-Fluor viability, 18-24 h; Potency, µM (doses to about 46 µM), hits mostly inhibitors; 0.16% of 390,000 active
#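 A549 ARE-Fluc cells in 5% FBS OPTI-MEM, 5000 cells/well, rested 2 h then exposed to compounds in concentration-response for 18-24 h at 37 °C. Viability by CellTiter-Fluor fluorescence (Ex 405/Em 525) after 30 min; luciferase luminescence (BugLite, 15 min, RT) read afterwards.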
# Nrf2 block = Nrf2 pathway inhibition; A549 ARE-Fluc reporter, luciferase luminescence, 18-24 h; Potency, µM (doses to about 46 µM), most hits filed as inhibitors; 2.1% of 360,000 active; AID 504444; also: nearly all actives have a fitted effect of over 60% in size
#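 Nrf2 activity is the BugLite luminescence, read 15 min after reagent at room temperature, following CellTiter-Fluor cytotoxicity readout (30 min, 37C). Compound titrations were applied for 18-24 h to 5000 A549 ARE_Fluc cells/well in 5% FBS OPTI-MEM.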
# ELG1 DNA repair = ELG1-dependent DNA repair inhibition; HEK293T ELG1-luciferase reporter, luminescence, 16 h; DNA damage induced by 5-fluorouridine; Potency, µM (titrated, usually from 46.1 µM), hits mostly inhibitors; 2.3% of 330,000 active; also: nearly all actives have a fitted effect of over 55% in size
#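 Step one: seed 2,000 cells per well. Step two: pin-transfer compound or DMSO alongside 5-fluorouridine. Step three: incubate 16 hr, 37 °C, 5% CO2. Step four: add ONE-Glo, wait 30 min, read luminescence.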
# Numbers stand for hits; - = inactive; ? = inconclusive; . = no result given; [ ] = another dose, or the depositor's remark. Calls follow the shape of the dose curve; as a rule, active = well fitted curve in the direction sought with a large enough effect; inconclusive = small, poorly fitted or top-dose-only effect, or another doubt; inactive = no such curve, though single readings can be large; an effect the other way counts as inactive or inconclusive.
SMILES,mIDH1 inhibitor,Nrf2 ARE act,A549 viability,Nrf2 block,ELG1 DNA repair
COc1ccccc1CNC(=O)CCNS(=O)(=O)c1ccc2c(c1)oc(=O)n2C,-,-,-,-,-
O=C(CN1CCN(c2ncc(C(F)(F)F)cc2Cl)CC1)N1CCN(c2ncc(C(F)(F)F)cc2Cl)CC1,-,-,?,11.2µM,?
CC(=O)c1ccc2c(c1)C1C(Cl)C(Sc3ccccc3[N+](=O)[O-])CC1C(c1ccccc1)N2 (stereo unspecified),-,-,-,?,?
Cc1nc2c(=O)n(C)c(=O)nc-2n(C)n1,-,-,1.6µM,2.3µM,1.8µM
C[C@H]1COC(=O)[C@H](Cc2ccc(F)cc2)CC/C=C/C[C@@H](CC(=O)N(CCO)Cc2ccccc2)C(=O)N1,-,-,-,-,?
CC(=O)N1CCc2cc(S(=O)(=O)N3CCN(c4ccc(C)cc4)C(C)C3)ccc21 (stereo unspecified),-,-,-,16.4µM,.
C[C@]12CCC3C(CC[C@H]4C[C@@H](O)CC[C@]34C)[C@H]1C=CC2=O (stereo partly specified),-,22.4µM,-,?,?
CC1(C)C[C@H]2C=C(C=O)[C@]3(C=O)C[C@]3(C)[C@H]2C1,-,-,-,?,5.8µM
Cn1nc(-c2ccccc2)nc2c(=O)n(C)c(=O)nc1-2,.,.,3.7µM,2.6µM,.
COc1ccc(NCC(=O)N2CCCC2)cc1Cl,-,-,-,-,?
O=C1C(=O)c2cccc3cccc1c23,-,-,-,-,-
Cc1c(C(=O)N2CCC3(CC2)OCCO3)sc2ncnc(N3CCN(c4ccccn4)CC3)c12,-,-,-,?,3.66µM
CCCc1cc(=O)oc2c3c(cc(OCC(=O)N4CCC[C@H]4C(=O)O)c12)OC(C)(C)CC3,-,-,-,-,?
O=C(Nc1ccc(OC(F)(F)F)cc1)C1CCN(S(=O)(=O)c2cccs2)CC1,?,-,-,?,.
O=C(NCCc1ccccc1)[C@@H]1CC=C[C@@H]2CCN(Cc3ccc(Cl)c(Cl)c3)C(=O)[C@@H]21,-,-,-,?,.
Cc1cc(OCC(=O)N2CCN(CC(=O)N3CCOCC3)CC2)c(C(C)C)cc1Cl,-,-,-,-,-
CC(C)(C)c1ccc(CSc2cnn(C(C)(C)C)c(=O)c2Cl)cc1,-,-,-,0.15µM,?
COC(=O)C(O)(c1ccc(NC(=S)NC(=O)c2ccccc2)cc1)C(F)(F)F (stereo unspecified),-,-,-[1.84 µM],16.4µM,?
CC[C@@H](C)[C@H](C(CC(=O)N1CCCC1[C@@H](OC)[C@H](C)C(=O)N[C@H](Cc1ccccc1)c1nccs1)OC)N(C)C(=O)[C@H](NC(=O)[C@@H](C(C)C)N(C)C)C(C)C (stereo partly specified),-,-,?,?,.
NC1=C(Br)C(=O)c2ccccc2C1=O,-,-,?,?,23.1µM
COc1cc(-c2nc3ccc(Cl)cn3c2Nc2ccc3c(c2)OCCO3)ccc1O,-,-,-,?,.
CC(=O)c1ccc2c(c1)C1C(Cl)C(Sc3ccccc3[N+](=O)[O-])CC1C(c1ccccc1[N+](=O)[O-])N2 (stereo unspecified),-,-,-,-,4.11µM
C[C@H]1CCC[C@H](O)CCCCCc2cc(O)cc(O)c2C(=O)O1,-,-,-,-,7.3µM
COc1ccc(CCNC(=O)N2c3ccccc3Sc3ccccc32)cc1,-,-,?,16.4µM,.
COc1ccc(CCNC(=O)c2ccc3c(c2)CCN3S(=O)(=O)c2ccc(C)cc2)cc1OC,-,-,-,?,.
SMILES,mIDH1 inhibitor,Nrf2 ARE act,A549 viability,Nrf2 block,ELG1 DNA repair
C/C(=N\Nc1ccccc1)c1c(O)[nH]c(=O)[nH]c1=O,-,-,-,-,5.17µM
CNC(=O)Oc1ccc(-c2cn3cc(C)ccc3n2)cc1,-,-,?,1.16µM,?
Cc1c(P(=S)(c2ccccc2)c2ccccc2)[n+]2ccccc2n1C/C=C/c1ccccc1,.,-,-,?,.
O=P(O)(O)c1ccccc1OCCOCCOCCOCCOc1ccccc1P(=O)(O)O,-,-,-,?,?
CC1CCC[C@H](O)CCCCCc2cc(O)cc(O)c2C(=O)O1 (stereo partly specified),-,-,-,-,?
CC(=O)OC(C)(C)/C=C/C(=O)[C@](C)(O)C1[C@H](O)C[C@@]2(C)C3CC=C4C(C[C@H](O)C(=O)C4(C)C)[C@]3(C)C(=O)C[C@]12C (stereo partly specified),-,-,0.651µM,?,?
CCn1nc(-c2ccccc2)nc2c(=O)n(C)c(=O)nc1-2,-,-,4.1µM,2.9µM,?
Cc1ccc(C=C2C(Cl)=C(Cl)C(Cl)=C2Cl)cc1,-,-,-,-,?
C=Cc1cc(OC)c2c(c1)c(=O)oc1c2cc(OC)c2c(O)ccc(C3OC(C)C(O)C(C)(O)C3O)c21 (stereo unspecified),?,-,5.17µM,2.06µM,.
CC(C)(C)n1ncc2c(=O)n(Cc3cccc(Cn4cnc5c(cnn5C(C)(C)C)c4=O)c3F)cnc21,.,-,?,5.17µM,8.2µM
COC(=O)C1=C(c2ccc(-c3ccccc3)c(F)c2)C[C@@H]2CC[C@H]1N2C(=O)NCCOc1ccccc1,-,-,?,18.4µM,?
CC(C)c1oc(=O)cc2c1[C@@H](O)[C@H]1OC(=O)[C@@]3(C)CC[C@@H](O)[C@@]2(C)C13 (stereo partly specified),-,-,?,18.4µM,-
NS(=O)(=O)c1ccc(CCNC(=O)c2ccc(Cl)c(S(=O)(=O)N3CCCCC3)c2)cc1,-,-,-,?,16.4µM
CC(C)c1ccc(Cc2cn3cc(-c4cc5ccccc5oc4=O)nc3s2)cc1,-,-,-,?,.
COC(=O)C1=C(c2ccc(-c3ccccc3)c(F)c2)C[C@@H]2CC[C@H]1N2C(=O)NC1Cc2ccccc2C1,-,-,-,?,-
O=C1NC(=O)C(CCc2ccncc2)(Cc2cccc(Cl)c2Cl)C(=O)N1c1ccc(Br)cc1 (stereo unspecified),-,-,?,-,16.4µM
COC1/C=C/C=C(\C)Cc2cc(O)c(Cl)c(c2)N(C)C(=O)CC(OC(=O)C(C)C)C2(C)OC2C(C)C2CC1(O)NC(=O)O2 (stereo unspecified),-,-,?,8.2µM,.
CC(=O)N1CCN(c2ccc(OC[C@H]3CO[C@](Cn4ccnc4)(c4ccc(Cl)cc4Cl)O3)cc2)CC1,-,-,-,18µM,?

# High-throughput results as filed in PubChem BioAssay.
